# TDP1 block = inhibitors of human tyrosyl-DNA phosphodiesterase TDP1; Q9NUW8; recombinant TDP1, AlphaScreen DNA substrate cleavage; Potency, µM (series often up to 130 µM), for the others: at the top dose activity change, negative = inhibition, hits mostly inhibitors; 0.28% of 350,000 active; AID 485290; also: potency is read from the fitted curve at half-maximal effect; nearly all actives have a fitted effect of over 40% in size
#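 Steps: enzyme plus compound, 15 min RT; add biotin/phosphotyrosine-FITC oligonucleotide (15 nM final), react 5 min; add donor/acceptor beads (10 ug/ml final), 10 min; read AlphaScreen. Tdp1 at 1 nM final.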
# PI4K2A inh = inhibitors of human PI4K2A; Q9BTU6; purified PI4K2A, ADP-Glo luminescence, 1 h; stronger effect = lower value; activity change, negative = inhibition, % at 76.9 µM; 0.13% of 420,000 active; AID 1346378; in the data active = activity change below about -50%; inconclusive = mostly about -30% to -49%;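 also: -100% = wells without enzyme as full effect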
#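 In this quantitative HTS, ADP production by PI4K2A was quantified luminescently after 1 h at ambient temperature; 100 microM adenosine served as plate-quality control.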
# Tb PGK inh = inhibitors of T. brucei phosphoglycerate kinase; P07378; PGK/GAPDH coupled, Kinase-Glo luminescence, 60 min; Potency, µM (titrated, usually from 57.5 µM), inactives show at the top dose activity change, negative = inhibition, actives largely listed as inhibitors; 0.043% of 380,000 active; AID 602233; also: potency is read from the fitted curve at half-maximal effect; nearly all actives have a fitted effect of over 60% in size
#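 Luminescent ATP detection (Kinase-Glo Plus) follows a 60-minute room-temperature incubation, with wells lacking PGK as controls. Buffer: 100 mM TEA (pH 7.6), 5 mM MgCl2, 0.01% Tween-20. Coupling enzyme GAPDH (100 nM final) supplies unstable 1,3-BPG in-well.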
# Tb PFK inh = inhibitors of T. brucei phosphofructokinase; 0.17% of 330,000 active; Potency, µM (titrated, usually from 57.5 µM), without a hit: top-dose activity, negative = inhibition, hits mostly inhibitors; T. brucei PFK, ADP-Glo luminescence;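 also: potency is read from the fitted curve at half-maximal effect; 0% = uninhibited 1x PFK enzyme wells and -100% = no-enzyme wells; nearly all actives have a fitted effect of over 60% in size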
#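 Compounds were pin-transferred as a titration series up to 57 uM into substrate buffer (0.5 mM F6P, 0.1 mM ATP, pH 8.0), then 1.25 nM PFK was added and reactions ran 45 min before ADP-Glo detection.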
# APEX1 inh = inhibitors of human APE1 endonuclease; P27695; recombinant APE1, TAMRA/BHQ-2 abasic DNA cleavage fluorescence; Potency, µM (titrated, usually from 65.8 µM), for the others: at the top dose activity change, negative = inhibition, actives largely listed as inhibitors; 0.35% of 350,000 active; AID 2517;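 also: potency is read from the fitted curve at half-maximal effect; plate controls were vehicle for no effect and reference inhibitor for full effect; nearly all actives have a fitted effect of over 55% in size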
#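 Enzyme (0.75 nM final) and test compound are incubated 15 min at room temperature before adding 50 nM quenched THF abasic-site duplex. Cleavage dequenches TAMRA, followed at 525/598 nm over three reads one minute apart.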
# FEN1 inhibitor = human FEN1 inhibition | Potency, µM (top dose mostly 114 µM), inactives show at the highest dose activity change, negative = inhibition, hits mostly inhibitors | 0.35% of 390,000 active | P39748 | Recombinant FEN1 flap cleavage, fluorescence, 15 min; also: potency is read from the fitted curve at half-maximal effect; nearly all actives have a fitted effect of over 65% in size
# Target sequence (P39748 whole entry, looked up): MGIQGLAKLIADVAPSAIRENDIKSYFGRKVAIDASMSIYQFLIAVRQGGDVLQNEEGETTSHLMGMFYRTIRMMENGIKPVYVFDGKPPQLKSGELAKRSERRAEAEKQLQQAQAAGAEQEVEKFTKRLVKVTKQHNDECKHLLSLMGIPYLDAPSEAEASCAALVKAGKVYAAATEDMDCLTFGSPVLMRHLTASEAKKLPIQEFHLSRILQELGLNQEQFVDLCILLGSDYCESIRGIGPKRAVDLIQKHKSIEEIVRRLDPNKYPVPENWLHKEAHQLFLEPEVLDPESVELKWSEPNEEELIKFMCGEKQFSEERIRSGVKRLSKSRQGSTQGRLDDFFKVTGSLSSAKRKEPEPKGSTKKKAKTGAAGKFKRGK
#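 Concentration–response screening of FEN1 (10 nM): 15 min compound preincubation at room temperature, reaction started with 50 nM substrate and read at 0 and 15 min. Corrected, normalized data were fitted by a four-parameter Hill equation.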
# The depositor's hits bear a star; i = inactive; ? = inconclusive; / = no result given. An excerpt weighted towards active compounds, which were near 0.8% of everything screened. Unless noted, calls follow the shape of the dose curve; as a rule, active = well fitted curve in the direction sought with a large enough effect; inconclusive = small, poorly fitted or top-dose-only effect, or another doubt; inactive = no such curve, though single readings can be large; an effect the other way counts as inactive or inconclusive. Unless noted, % is scaled to controls: 0 for no effect and ±100 for the full control effect.
SMILES,TDP1 block,PI4K2A inh,Tb PGK inh,Tb PFK inh,APEX1 inh,FEN1 inhibitor
CCOC(=O)C1=C(C)N=c2s/c(=C/c3ccc(OCC(=O)O)c(OC)c3)c(=O)n2C1c1ccc(Cl)cc1 (configuration not stated),/,-11,14µM*,/,/,50µM*
CC(C)(C)n1ncc2c(=O)n(Cc3cccc(Cl)c3Cl)cnc21,/,/,/,/,20%,-4%
CCOc1ccc(NC(=O)c2cccc(-n3cccc3)c2)cc1S(=O)(=O)N1CCOCC1,0.79µM*,/,/,?,1.3µM*,/
CC(=O)/C(N=Nc1ccc(C(=O)O)cc1[N+](=O)[O-])=C(\C)O,/,-12,-27%,-17%,10µM*,-5%
COc1ccc(-n2nc(C(=O)O)c3csc(N)c3c2=O)cc1,-14%,/,/,/,/,/
C[C@H]1O[C@@H](O[C@H]2CC[C@@]3(C)C(CC[C@]4(C)C3C=C[C@]35OC[C@@]6(CCC(C)(C)C[C@H]63)[C@@H](O)C[C@]54C)[C@]2(C)CO)[C@H](O)[C@@H](O[C@@H]2O[C@H](CO)[C@@H](O)[C@H](O)[C@H]2O)[C@H]1O (some centres not stated),-9%,-1,-6%,-5%,21µM*,-2%
COc1ccc(CN(Cc2ccccc2)C(=O)c2ccc(OC)cc2O)cc1,-14%,/,/,/,/,/
CCS(=O)(=O)c1ccc(OC)c(C(=O)OC)c1,/,1,/,/,/,/
COC(=O)CCC(=O)OC1(C)C(=O)C=C2C=C(c3ccsc3)OC=C2C1=O (configuration not stated),7%,-14,-13%,/,-3%,32µM*
C[C@@H]1[C@H](c2ccccc2)OCCS(=O)(=O)N1Cc1ccccc1Br,/,/,/,/,/,-25%
CCCCCCOC(=O)NC(=N)c1ccc(NCc2nc3cc(C(=O)N(CCC(=O)OCC)c4ccccn4)ccc3n2C)cc1,/,-1,/,/,/,/
COc1ccc(NS(=O)(=O)c2ccccc2C(=O)O)cc1,3%,/,/,/,/,/
O=C(O)c1c(O)c(-c2ccccc2)nc2ccccc12,/,0,/,/,/,/
Cc1ccc(C)c(NC(=S)Nc2cccc3cnccc23)c1,-3%,-55*,2%,-5%,-1%,-6%
C/C(=N\NC(=O)Cc1csc(N2CCOCC2)n1)c1ccccc1,2%,4,-4%,-3%,15%,-14%
Cc1ccc(-c2nc3c(c(=O)[nH]c(=O)n3Cc3ccccc3)n2C)o1,40µM*,-22,5%,0%,22µM*,1%
O=C(O)c1cc(F)c(S(=O)(=O)N2CCN(S(=O)(=O)c3ccc4c(c3)OCCO4)CC2)cc1F,-4%,/,/,/,/,/
O=C1OC(c2ccccc2)=N/C1=C\C=C\c1ccco1,45µM*,-7,-3%,-11%,?,-12%
CC1=NN(c2cccc(C(=O)O)c2)C(=O)/C1=C\C=C/c1ccccc1,8%,-10,5%,-18%,-3%,79µM*
COC(=O)c1ccc(NC(=O)c2cccc(OC)c2)cc1,-5%,-51*,-22%,?,-6%,8%
CNc1ccc(/C=C(\CCC(=O)O)c2nc3ccccc3s2)cc1[N+](=O)[O-],-8%,0,?,-7%,35µM*,-9%
O=c1c2c(-c3ccco3)csc2nc(SCc2cn3cccnc3n2)n1-c1ccccc1,-4%,-58*,1%,-7%,-2%,1%
COc1ccc(C(=O)ON=C(C)c2nccs2)cc1,/,-66*,/,/,/,/
O=C(O)c1ccc(-c2ccc3cc(C45CC6CC(CC(C6)C4)C5)c(O)cc3c2)cc1,4%,/,/,/,-10%,/
N#Cc1ccc(NS(=O)(=O)c2ccc3c(c2)CCC(=O)N3)cc1,1%,/,/,/,/,/
SMILES,TDP1 block,PI4K2A inh,Tb PGK inh,Tb PFK inh,APEX1 inh,FEN1 inhibitor
COc1cc2c(NC3CCN(C)CC3)nc(N3CCCN(C)CC3)nc2cc1OCCCN1CCCCC1,/,/,/,/,/,22µM*
CCOC(=O)c1cc(-c2cccnc2)nn1-c1ccccc1C,4%,-3,i,4%,10%,5%
O=C(Nc1ccccc1)c1ccc2nc(-c3ccco3)c(-c3ccco3)nc2c1,0%,-51*,-7%,-3%,2%,?
O=C(/C=C/c1ccc([N+](=O)[O-])cc1)NCCc1ccccc1,3%,-2,/,1%,-1%,16%
CC(C)Cc1ccc(C(C)C(=O)OCc2ccccn2)cc1 (configuration not stated),/,1,/,/,/,/
COc1cc(O)c2c(c1)OC(C)(C)CC2=O,6%,-6,i,3%,1%,-4%
COc1ccc(CCNC(=O)CCCn2nc(C)c3sc4ccccc4c3c2=O)cc1OC,6%,0,i,/,/,45µM*
COc1cc2[nH]c(=S)nc(NC3CCCCCC3)c2cc1OC,8%,-3,i,-6%,-3%,45µM*
COc1cccc(C(=O)Nc2ccc(C(=O)O)cc2)c1,-3%,-64*,?,-25%,-1%,1%
COc1ccccc1-c1cncnc1-n1ccnc1,22µM*,/,/,/,0%,/
Oc1ccc2ccccc2c1SSc1c(O)ccc2ccccc12,/,-11,/,/,/,/
COc1cccc2c(SCC(=O)N/N=C/c3ccccc3)cc(C)nc12,3%,-5,0%,-2%,-3%,15%
COc1ccc(OCc2cc(C3Nc4ccccc4C(=O)N3Cc3ccccc3)ccc2OC)cc1 (configuration not stated),1%,/,/,/,/,/
Cc1ccc(-n2ncc3c2CC(C)(C)CC3NC(=O)CCc2cccnc2)cc1 (configuration not stated),2%,-2,i,-9%,-12%,5%
CCOc1ccc(CCNC(=O)CCCn2nc(C)c3sc4ccccc4c3c2=O)cc1,9%,2,-4%,/,/,-13%
O=C(/C=C/c1ccc(O)cc1)c1ccccc1,8%,-75*,?,-26%,9%,3%
Cc1ccc2[nH]c(C)c(/C=C/c3cc[n+](C)cc3)c2c1,/,-1,-8%,0%,-36%,?
